The values that follow come from the supplement of paper PMC13380429.

Experiment [1] concerns Vero E6 infected with SARS-CoV-2. In words: morphology score (similarity to uninfected cells); higher = more like uninfected cells. The note with it: 24 h.
Experiment [2] has the same test system. In words: SARS-CoV-2 infection rate relative to infected DMSO; higher = more infection, active = 60 or less. The note with it: 24 h.

With `COc1cc(OC)c2c(=O)[nH]c(-c3cc(C)c(OCCO)c(C)c3)nc2c1` [apabetalone] (0.833333 µM), in experiment [1], the morphology score stood at 0.0872. For the same compound, the SARS-CoV-2 infection rate in experiment [2] is 106% (inactive).
The corresponding values for `C[C@@H](C(=O)O)c1ccc(-c2ccccc2)c(F)c1` (racemic) [flurbiprofen-(+/-)] (10 µM) are 0.232 and 107% (inactive).
On to `Clc1ccccc1CNC[C@H]1CC[C@H](CNCc2ccccc2Cl)CC1` (10 µM), for which the morphology score in experiment [1] was determined as 0.523. In experiment [2], the SARS-CoV-2 infection rate is 49% (active).
`NS(=O)(=O)c1cc(-c2nnn[nH]2)c(NCc2cccs2)cc1Cl` [azosemide] (10 µM) had a morphology score in experiment [1] of 0.286. Further, the SARS-CoV-2 infection rate in experiment [2] is 98.5% (inactive).
Compound `C[C@@H]1O[C@@H](O[C@H]2[C@H](Oc3cc(O)c(C(=O)CCc4ccc(O)cc4)c(O)c3)O[C@H](CO)[C@@H](O)[C@@H]2O)[C@H](O)[C@H](O)[C@H]1O` [naringin-dihydrochalcone] (10 µM) yielded a morphology score in experiment [1] of 0.0437. Moreover, the SARS-CoV-2 infection rate in experiment [2] was 107% (inactive).
For the compound `O=C(CCc1ccncc1)NNC(=O)N1Cc2ccccc2Oc2ccc(Cl)cc21` (10 µM), the morphology score in experiment [1] was -0.103. For the same compound, the SARS-CoV-2 infection rate in experiment [2] is 108% (inactive).
In the case of `O=C(O)c1ccc(/C=C2\SC(=S)N(c3cccc(C(F)(F)F)c3)C2=O)cc1` (10 µM), the morphology score in experiment [1] stood at 0.125. Further, in experiment [2], the SARS-CoV-2 infection rate is 108% (inactive).
With `O=C(O)CCC(=O)O` [succinic-acid] (10 µM), the morphology score in experiment [1] was -0.0828. Also, in experiment [2], the SARS-CoV-2 infection rate was 106% (inactive).
In the case of `CCCCCCCCCCCCCCCCCCCCCC(=O)O` (10 µM), in experiment [1], the morphology score amounted to 0.0564. Also, the SARS-CoV-2 infection rate in experiment [2] was 108% (inactive).
In experiment [1], `O=C1CCCC(=O)C1C(=O)c1ccc(C(F)(F)F)cc1[N+](=O)[O-]` [nitisinone] (10 µM) gave a morphology score of 0.0537. Besides, in experiment [2], the SARS-CoV-2 infection rate was 110% (inactive).
